CYP2C19 inhib = human CYP2C19 inhibition; CYP2C19 Supersomes, luciferin-H EGE luminescence, 30 min; inhibition, % at 5 µM; hit rate 21% among 96,000; AID 778;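 active = CYP2C19 inhibition above a set limit at 5 µM in the primary screen, cut at about 50% in these data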;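 note: plate controls were negative control wells for no effect and 2.5 mM tranylcypromine positive control for full effect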
Target sequence (P33261 whole entry, looked up): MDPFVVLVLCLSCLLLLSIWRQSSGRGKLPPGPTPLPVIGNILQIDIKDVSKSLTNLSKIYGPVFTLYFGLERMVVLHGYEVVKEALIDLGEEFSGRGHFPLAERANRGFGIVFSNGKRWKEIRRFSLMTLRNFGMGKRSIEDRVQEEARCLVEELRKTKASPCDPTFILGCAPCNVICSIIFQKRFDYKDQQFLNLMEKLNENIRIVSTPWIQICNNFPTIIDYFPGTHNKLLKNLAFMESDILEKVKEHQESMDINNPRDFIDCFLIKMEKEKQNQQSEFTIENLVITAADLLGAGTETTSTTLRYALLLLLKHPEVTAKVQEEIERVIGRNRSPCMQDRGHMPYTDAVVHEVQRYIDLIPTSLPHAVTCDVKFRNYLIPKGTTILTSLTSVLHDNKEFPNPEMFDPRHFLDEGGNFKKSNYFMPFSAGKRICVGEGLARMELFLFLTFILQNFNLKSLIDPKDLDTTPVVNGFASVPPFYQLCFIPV
CYP2C19 act = increases human CYP2C19 enzyme activity. AID 1025. recombinant CYP2C19, luciferin-H EGE luminescence; hits give high values; 0 = fully inhibited enzyme, 1 = untreated enzyme. 96,000 tested, under 10 active. P33261. activation factor at 5 µM;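 active = activation factor of at least 2 at 5 µM in the primary screen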;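 note: 0 = wells with 2.5 mM tranylcypromine and 1 = vehicle-only wells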
CYP2C9 activ = increases human cytochrome P450 2C9 activity | P11712 | AID 1024 | hit rate 1.4% among 96,000 | recombinant CYP2C9, luciferin-H conversion, luminescence; hits give high values; factor 1 = untreated enzyme, 0 = blocked | activation factor at 5 µM;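 active = activation factor of 2 or more for CYP2C9 at a 5 µM dose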;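 note: 0 = sulfaphenazole-blocked wells and 1 = vehicle-only wells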
Cav3 T inh = inhibitors of human Cav3.2 T-type calcium channel; O95180; Cav3.2-expressing cells, Fluo-4 calcium fluorescence FDSS; hits give low values; B-score at 10 µM; hit rate 4% among 100,000; AID 449739;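 active = single-dose well whose peak fluorescence ratio is a statistical outlier from its plate by either plate-standardised score or position-corrected B-score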
CYP2C9 inhib = human CYP2C9 inhibition. CYP2C9 Supersomes, luciferin-H conversion, luminescence. P11712. inhibition, % at 5 µM. hit rate 20% among 96,000. AID 777;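 active = blocking of liver enzyme CYP2C9 beyond about 50% at 5 µM, limit read from the data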
* marks the source's active call; other numbers are inactive results; / = not tested or not shown. Compounds with a hit are over-represented: about 27% of the library has one in this group of screens.

SMILES | CYP2C19 inhib | CYP2C19 act | CYP2C9 activ | Cav3 T inh | CYP2C9 inhib
COC(=O)[C@H]1C[C@@H]1[C@H](NC(=O)c1cc(C)on1)c1ccccc1 | / | / | / | 0.72 | /
Cc1ccc(/C=N\NC(=O)c2csnn2)cc1 | 36 | 0.6 | 1 | 0.23 | -3
Cn1c(NCCc2ccccc2)cc(=O)n(C)c1=O | -9 | 1.1 | 1.1 | 0.14 | -8
CCOC(=O)C1CCN(C(c2cc3ccc(C)cc3[nH]c2=O)c2nnnn2C2CCCCC2)CC1 (stereo not drawn) | 79* | 0.2 | 0.2 | -3.3 | 84*
CCOc1ccc(-n2nnnc2SCC(=O)c2ccccc2)cc1 | 8 | 0.9 | 1 | 0.53 | -2
O=S(=O)(c1cc(Cl)ccc1Cl)N1CC2CCCN2c2ccc(C(F)(F)F)cc21 (stereo not drawn) | 17 | 0.8 | 0.2 | -1.6 | 82*
Cc1ccc2nc(C3CCN(S(=O)(=O)c4ccc5ccccc5c4)CC3)[nH]c2c1 | 38 | 0.6 | 3* | -2.1 | -195
COC(=O)c1sc(Nc2ccccc2)nc1C | 58* | 0.4 | 0.7 | -0.19 | 29
CCC1(CC)C(=O)C(C)(C)C(=O)OC1c1cccs1 (stereo not drawn) | 96* | 0 | 0.6 | -1.1 | 44
COC(=O)c1c(NC(=O)CSc2nnnn2C)sc(C)c1C | 65* | 0.3 | 0.3 | 0.52 | 66*
CCN(CC(=O)Nc1ccccc1C(=O)OC)S(=O)(=O)c1ccccc1 | 80* | 0.2 | 0.8 | 0.2 | 24
Cc1cc2oc(C(=O)N(Cc3ccco3)C3CCS(=O)(=O)C3)cc(=O)c2cc1Cl (stereo not drawn) | -8 | 1.1 | 0.8 | 0.76 | 22
COc1ccc(OC)c(NC(=O)CSc2nnc(Cc3cccn3C)n2-c2ccc(F)cc2)c1 | 73* | 0.3 | 0.5 | -2.5 | 54*
O=C1C=C(NCc2ccncc2)CC(c2ccccc2)C1 (stereo not drawn) | 96* | 0 | 0.6 | -0.1 | 45
COCCSc1ccccc1C(=O)Nc1cccnc1 | 8 | 0.9 | 0.9 | -0.34 | 14
COc1ccc(Cl)cc1NC(=O)COc1cccc(-n2cnnn2)c1 | 29 | 0.7 | 3.3* | -0.13 | -234
CCN1CCCC1CNC(=O)Cn1cccc1C(=O)c1ccccc1 (stereo not drawn) | -9 | 1.1 | 1.1 | 0.83 | -7
COC(=O)CNS(=O)(=O)c1ccc(C)cc1 | 5 | 1 | 1.1 | -0.087 | -7
C/C(CC1CC(COCC(C)C)OC1=O)=N\Nc1nc(-c2ccccc2)cs1 (stereo not drawn) | 89* | 0.1 | 0.3 | -0.62 | 72*
O=C(Nc1ccc(Cl)c(Cl)c1)Oc1ccc(NC(=O)c2ccco2)cc1 | -6 | 1.1 | 1.1 | 0.66 | -13
Oc1c(N=Nc2ccccn2)ccc2ccccc12 | 31 | 0.7 | 0.6 | -0.11 | 43
COc1ccc(N(C(=O)Cn2nnc3ccccc32)C(C(=O)NCc2ccco2)c2ccc(C)o2)cc1 (stereo not drawn) | 68* | 0.3 | 0.4 | -0.77 | 58*
COc1cc(Br)cc2cc(C(=O)OC3CCN(C)CC3)c(=O)oc12 | / | / | / | 1.3 | /
Cc1cc(OCCCCCNCCO)ccc1Cl | / | / | / | 0.32 | /
CCOC(=O)c1ncn2c1C(=O)OC2(C)C | 12 | 0.9 | 0.9 | 0.0045 | 9
SMILES | CYP2C19 inhib | CYP2C19 act | CYP2C9 activ | Cav3 T inh | CYP2C9 inhib
CCOC(=O)C(C)n1cnc2c(nnn2-c2cccc(Cl)c2)c1=O (stereo not drawn) | -7 | 1.1 | 2* | -0.036 | -96
CCOC(=O)c1c(NC(=O)CSc2nnc(-c3ccncc3)n2Cc2ccco2)sc(C)c1C | 84* | 0.2 | 0.1 | -1.1 | 87*
c1ccc(Cn2nnnc2C(c2cccs2)N2CCSCC2)cc1 (stereo not drawn) | / | / | / | -3.4 | /
Cc1ccc(CCNC(=O)C23CN(Cc4ccccc4)CC2C(c2cccc([N+](=O)[O-])c2)=NO3)cc1 (stereo not drawn) | 77* | 0.2 | 0.3 | / | 75*
N=C1SCC(=O)N1c1nc(-c2ccccc2)cs1 | -12 | 1.1 | 1 | 0.34 | -3
Clc1ccc(CSc2nnc(-c3ccncc3)o2)c(Cl)c1 | 81* | 0.2 | 0.3 | -0.2 | 70*
c1ccc(CN2CCN(c3ncccn3)CC2)nc1 | 54* | 0.5 | 0.6 | / | 42
COc1ccc(CNC(=O)c2ccc3c(c2)N(C)C(=O)CS3=O)cc1 (stereo not drawn) | -3 | 1 | 0.4 | -0.53 | 64*
COc1ccc(N/C(=C(/C(Cl)=C(Cl)Cl)[N+](=O)[O-])n2nnc3ccccc32)cc1OC | 10 | 0.9 | 0.7 | -0.34 | 26

Compound activity deposited in PubChem BioAssay by several laboratories.
